The nature of this assay: HSE-luciferase reporter activators – cell-based (AID 1611). The note with it: human cells, HSE-luciferase heat shock reporter; stronger effect = higher value.
As to `Clc1ccc(CSC(Cn2ccnc2)c2ccc(Cl)cc2Cl)cc1` (centres undefined), the fold change stood at 0.83.

On to `O=c1[nH]oc2c1CCNC2`, for which the fold change worked out at 1.02. In the case of `CCC1(CC)C(=O)C=CNC1=O` it was 1.24; in that of `CC(CCc1ccccc1)NC(C)C(O)c1ccc(O)cc1` (centres undefined), 1.23. In the case of `CC[C@@H]1/C=C/C=C/C[C@H](C)[C@@H](O)[C@](C)(O)C(=O)[C@H](C)[C@@H](O)[C@H](C)C(=O)[C@H](C)[C@@H](O)[C@H](C)/C=C/C(=O)O[C@H]2[C@@H](C)[C@@H](CC1)O[C@@]1(CC[C@@H](C)[C@@H](C[C@H](C)O)O1)[C@@H]2C` it was 1.06; in that of `C#CC1(O)CCC2C3CCC4=CC(=O)CCC4(C)C3CCC21C` (centres undefined), 0.91. In the case of `Clc1ccc(COC(Cn2ccnc2)c2ccc(Cl)cc2Cl)cc1` (centres undefined) it was 1.04; in that of `CCN1C[C@@]2(COC)C3[C@@H](OC)[C@H]4[C@@H]1[C@]3(C(OC)C[C@H]2O)C1C[C@@]2(O)[C@H](OC(=O)c3ccccc3)C1[C@]4(OC(C)=O)[C@@H](O)[C@@H]2OC` (some centres undefined), 0.98. For `CN(C)[C@@H]1C(=O)C(C(N)=O)=C(O)[C@@]2(O)C(=O)C3=C(O)c4c(O)ccc(Cl)c4[C@@](C)(O)[C@H]3C[C@@H]12`, the fold change was determined as 0.9. In the case of `CNC(C)C(O)c1ccccc1` (centres undefined) it was 0.96; in that of `O=[N+]([O-])c1cc(O)c(O)c([N+](=O)[O-])c1`, 0.87; in that of `NCC(O)c1ccc(O)cc1` (centres undefined), 1.61. On to `N#C/C(=C\c1ccc(O)cc1)C(=O)O`, for which the fold change is 1.34. In the case of `Clc1ccc(COC(Cn2ccnc2)c2ccc(Cl)cc2Cl)c(Cl)c1` (centres undefined) it was 0.8; in that of `CC(=O)[O][Hg][c]1ccccc1`, 1.14; in that of `CNC1(c2ccccc2Cl)CCCCC1=O` (centres undefined), 1.39. As for `C=CCN1CC[C@]23c4c5ccc(O)c4OC2C(=O)CC[C@@]3(O)[C@H]1C5` (some centres undefined), the figure is 1.1; as for `C[C@@H]([C@H](O)c1ccccc1)N(C)C`, 1.08. As for `[N-]=[N+]=CC(=O)OCC(N)C(=O)O` (centres undefined), the figure is 1.29; as for `CCCCCCCCCCCCCCCC[N+](C)(C)C`, 0.93; as for `C[C@@H]1C[C@@H]([C@H](O)CC2CC(=O)NC(=O)C2)C(=O)[C@@H](C)C1`, 0.84. As to `NC(=O)CN1CCCC1=O`, the fold change stood at 0.86. In the case of `C[C@H]1O[C@@H](O[C@H]2[C@@H](O)C[C@H](O[C@H]3[C@@H](O)C[C@H](O[C@H]4CC[C@]5(C)C6CC[C@]7(C)[C@@H](C8=CC(=O)OC8)CC[C@]7(O)C6CC[C@@H]5C4)O[C@@H]3C)O[C@@H]2C)C[C@H](O)[C@@H]1O` (some centres undefined) it was 78. In the case of `CN(C)[C@@H]1C(=O)C(C(N)=O)=C(O)[C@@]2(O)C(=O)C3=C(O)c4c(O)cccc4[C@@](C)(O)[C@H]3[C@H](O)[C@@H]12` it was 1.27; in that of `CC(=O)OC1CN2CCC1CC2` (centres undefined), 0.77; in that of `CC(=O)OCC1=C(C(=O)O)N2C(=O)[C@@H](NC(=O)CCCC(N)C(=O)O)C2SC1` (some centres undefined), 0.85. As for `N#CC(O[C@@H]1O[C@H](CO[C@@H]2O[C@H](CO)[C@@H](O)[C@H](O)[C@H]2O)[C@@H](O)[C@H](O)[C@H]1O)c1ccccc1` (some centres undefined), the fold change was determined as 0.7. For the compound `C[C@H](N)[C@H](O)c1ccc(O)c(O)c1`, the fold change was 1.53. In the case of `CNC(C)(C)Cc1ccccc1`, the fold change was found to be 1.1. As for `CC(=O)C1=C(O)C2C3c4c[nH]c5cccc(c45)CC3C(C)(C)N2C1=O` (centres undefined), the figure is 1.11; as for `COc1cc([C@@H]2c3cc4c(cc3[C@H](O)[C@H]3COC(=O)[C@H]23)OCO4)cc(OC)c1OC`, 0.57; as for `O=P1(N(CCCl)CCCl)NCCCO1` (centres undefined), 0.79. As for `COc1ccc2c(c1OC)C(=O)O[C@H]2[C@H]1c2cc3c(cc2CCN1C)OCO3`, the figure is 0.8; as for `NCC(CC(=O)O)c1ccc(Cl)cc1` (centres undefined), 1.37. As for `C=C[C@H]1CN2CC[C@H]1C[C@@H]2[C@H](O)c1ccnc2ccccc12`, the figure is 1.18; as for `CC1[C@H](C)OC(=O)CC(O)CC(O)CC(O)CCC(O)C(O)C[C@]2(O)CC(O)C(C(=O)O)C(CC(OC3O[C@H](C)[C@@H](O)[C@H](N)[C@@H]3O)/C=C/C=C/C=C/C=C/CC/C=C/C=C/[C@H](C)[C@H]1O)O2` (some centres undefined), 1.2; as for `CCCCC[C@H]1C(=O)O[C@H](C)[C@H](NC(=O)c2cccc(NC=O)c2O)C(=O)O[C@@H](C)[C@@H]1OC(=O)CC(C)C`, 0.64. Consider `CC(=O)Nc1cc([As](=O)(O)O)ccc1O`, for which the fold change stood at 0.73. In the case of `Cc1cc2c(C(C)C)c(O)c(O)c(C=O)c2c(O)c1-c1c(C)cc2c(C(C)C)c(O)c(O)c(C=O)c2c1O` it was 0.95.

The values above are taken from PubChem BioAssay AID1611 (NINDS Approved Drug Screening Program, 2009).
